In PubChem BioAssay (NCI):
The panel holds about 83,000 compounds, 20% with a hit somewhere; the sample as a whole holds those more often.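 In brief: 96-well plates, 48 h treatment, single concentration, percent growth endpoint.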 Values without a mark were called inactive. Activity calls are given as the source filed them. Rule for the calls: active = growth percent below 10; inactive = the rest.

Key:
Experiment in all cases: NCI-60 one-dose screen, 48 h (100 = growth as untreated, 0 = no growth, -100 = all killed)
Conditions in all cases: 10 µM
HCT-15 colon = tested on: HCT-15 colon
HT29 colon = tested on: HT29 colon
SNB-75 CNS = tested on: SNB-75 CNS
SNB-19 CNS = tested on: SNB-19 CNS
U251 CNS = tested on: U251 CNS
PC-3 prostate = tested on: PC-3 prostate
SK-MEL-5 melanoma = tested on: SK-MEL-5 melanoma
UACC-62 melanoma = tested on: UACC-62 melanoma
LOX IMVI melanoma = tested on: LOX IMVI melanoma
SK-MEL-28 melanoma = tested on: SK-MEL-28 melanoma

Row | Structure (SMILES) | growth (HCT-15 colon) | growth (HT29 colon) | growth (SNB-75 CNS) | growth (SNB-19 CNS) | growth (U251 CNS) | growth (PC-3 prostate) | growth (SK-MEL-5 melanoma) | growth (UACC-62 melanoma) | growth (LOX IMVI melanoma) | growth (SK-MEL-28 melanoma)
1 | CC1=C2C(=C[C@@](C)(COCOCCCl)[C@@H]2O)C(=O)[C@](C)(O)C12CC2 | -38.9% (active) | -11.9% (active) | -53.2% (active) | -24.4% (active) | 1.56% (active) | 0.191% (active) | -62.3% (active) | -87% (active) | -82.2% (active) | -82.7% (active)
2 | Nc1cccnc1/C=N/NC(=S)NCCNC(=O)c1ccc(-n2nc(-c3ccccc3O)nc2-c2ccccc2O)cc1 | 17.9% | -42.8% (active) | 48.1% | 13.2% | 12.4% | 9.05% (active) | -42% (active) | -62.6% (active) | -45.2% (active) | 14.8%
3 | COC1CC(Cn2cc(COc3ccc4ccc(=O)oc4c3)nn2)C(OCc2ccccc2)C(OCc2ccccc2)C1OCc1ccccc1 (stereo not given) | 88.9% | 108% | 92.5% | 95.1% | 100% | 92.7% | 83.2% | 82.6% | 99.4% | 105%
4 | O=C(Cn1cc(CSc2nnc3oc4ccccc4n23)nn1)Nc1cccc(Cl)c1 | 62.4% | 82.3% | 51% | 74.5% | 70.6% | 50.4% | 58.3% | 49.6% | 58.3% | 81.5%
5 | CCOc1ccc(Nc2nc3ccccc3nc2Nc2ccc(OCC)cc2)cc1 | 26.8% | 27.9% | 90.9% | 39.7% | 32.3% | 19.8% | 81.6% | 73.3% | 83.8% | 99%
6 | Cc1nn(-c2ccccc2)c2ncn(CC(=O)N/N=C/c3c[nH]c4ccccc34)c(=O)c12 | 89.2% | 99.5% | 78.5% | 91.5% | 83.8% | 65.4% | 85.5% | 80.7% | 84.4% | 114%
7 | O=C(Nc1ccc(F)c(Cl)c1)c1cc(-c2ccc(F)cc2F)ccc1O | -18.7% (active) | 26.8% | -20.9% (active) | 13% | 11.5% | 1.28% (active) | -90.6% (active) | -54.6% (active) | -57.2% (active) | -16.2% (active)
8 | CCOc1ccc(/C=N/NC(=O)Cn2nc(Cc3ccc([N+](=O)[O-])cc3)c3onc(C)c3c2=O)cc1 | 33.7% | 34.6% | 6.05% (active) | -6.58% (active) | -66% (active) | 23.1% | 27.7% | 49.9% | -63.5% (active) | 49.7%
9 | CC1(c2ccccc2)NC(=O)N(CC(=O)Nc2ccc(C(=O)/C=C/c3ccc(Br)cc3)cc2)C1=O (stereo not given) | 19% | 3.41% (active) | 41.6% | 56.7% | 15.1% | 20.1% | 27.5% | 27.2% | -49.1% (active) | 48.9%
10 | COc1ccc2[nH]c(O)c(N=NC(=O)COc3ccc(NC(=O)Nc4ccc(Cl)cc4)cc3)c2c1 | 99.5% | 8.21% (active) | 42.8% | 3.67% (active) | -87.2% (active) | 18% | 32.2% | -30.2% (active) | -59.7% (active) | -72.3% (active)
11 | O=C(CSc1nnc(-c2c[nH]c3ccccc23)n1-c1ccccc1)Nc1ccc(C(=O)/C=C/c2cccc([N+](=O)[O-])c2)cc1 | 84.1% | 101% | 99.8% | 86.5% | 92.5% | 87% | 91.3% | 76.5% | 75.6% | 102%
12 | N#Cc1c(NC(=O)c2ccc(C(F)(F)F)cc2)sc2c1CCC(O)=C2 | 9.23% (active) | 38.2% | -3.93% (active) | 55.9% | 28.2% | 49.2% | -28.8% (active) | 13.8% | 23.9% | 41.6%
13 | Cc1cc(=O)oc2cc(OCCCCOc3ccc(/C=C/C(=O)Nc4ccccc4[N+](=O)[O-])cc3)ccc12 | 104% | 117% | 103% | 97.8% | 106% | 109% | 102% | 94.9% | 107% | 103%
14 | C/C(=C\CSc1ccccc1C(=O)O)CCCC(C)CCCC(C)CCCC(C)C (stereo not given) | 21.5% | 59.4% | 114% | 80.4% | 46.8% | 41% | 24.8% | 42.5% | 26.3% | 71.5%
15 | CN1C(=O)N(C)C2SC(N/N=C/c3cccs3)=NC21 (stereo not given) | 20.2% | 7.66% (active) | -1.77% (active) | 30.3% | 22.8% | 48.3% | 8.57% (active) | 4.74% (active) | 28.7% | 47.5%
16 | CN1CCO/C1=C(/NC(=O)c1ccc(Cl)cc1)[P+](c1ccccc1)(c1ccccc1)c1ccccc1 | 107% | 57.7% | 91.6% | 76.5% | 84.1% | 68.2% | 70.3% | 48.5% | 39.8% | 75.5%
17 | O=C(CSc1nnc(-c2ccc3nc(-c4ccccc4)[nH]c3c2)o1)Nc1ccc(Cl)cc1 | 15.7% | 17.4% | 66.1% | 63.9% | 48.9% | 43.3% | 15.3% | 34.3% | -2.86% (active) | 41.8%
18 | O=S(=O)(c1ccc(Cl)cc1)c1nc(-c2ccccc2)oc1S(=O)(=O)c1ccc(Cl)cc1 | 47.4% | 89.7% | 76.5% | 94.9% | 79.9% | 103% | 91.9% | 90.4% | 19.7% | 104%
19 | Cc1ccc(/C=C(\C#N)n2nnc3c(F)cccc32)cc1 | 12.2% | 2.75% (active) | 17.9% | 23.6% | -26.1% (active) | 24.7% | -23.5% (active) | 36.8% | -9.47% (active) | 28.8%
20 | Clc1ccc2c(N/N=C/c3c[nH]c4ccc(Br)cc34)ccnc2c1 | -80.3% (active) | -3.08% (active) | -91.1% (active) | -85.6% (active) | -25.6% (active) | -52.9% (active) | -100% (active) | -85.4% (active) | -77.7% (active) | -98.5% (active)
21 | COc1ccc(N(C)c2cc(C#N)nc3ccccc23)cc1N | 0.224% (active) | -22.1% (active) | 15.3% | 12.2% | 9.78% (active) | 30.3% | -47.7% (active) | 23.5% | 15% | 56.3%
22 | CC(=O)Oc1ccccc1C(=O)Oc1ccc(C(=O)/C=C/c2ccncc2)cc1 | -4.84% (active) | 22% | 102% | 47.2% | 14.7% | 54.7% | 71.2% | 50.6% | -44.2% (active) | 68.8%
23 | COc1ccc(CN2[C@@H](C(=O)NCc3ccc(C(=O)NO)cc3)Cc3c([nH]c4ccccc34)[C@@H]2C2CC2)cc1 | 19.5% | 10.9% | -12% (active) | 34.4% | 24.8% | 30.2% | -19.9% (active) | 3.09% (active) | 11.7% | 24.8%
24 | COc1cc(C2CC(c3ccc(C)cc3)=Nc3c(N)nc(N)nc3N2)ccc1Oc1nc(Nc2ccc(F)cc2)nc(N(C)C)n1 (stereo not given) | 14.9% | 9.46% (active) | 104% | 66.7% | 52.2% | 45.6% | -100% (active) | 77.7% | -77.8% (active) | 88.3%
25 | Cc1ccc(/C=C/C(=O)c2ccc(S(=O)(=O)NCCNc3nc(Nc4ccc(F)cc4)nc(N(C)C)n3)cc2)cc1 | -46.4% (active) | -55.6% (active) | 81.3% | 44.7% | -57.3% (active) | 12.3% | 29.4% | 32.5% | -100% (active) | 40.5%
26 | CN1CCCN(Cc2ccc(C(=O)Nc3cccc(Nc4ccc5cc(O)ccc5n4)c3)cc2C(F)(F)F)CC1 | 14.6% | 27.8% | 32.2% | 81.1% | 33.7% | 51.3% | 32.4% | 88.1% | -100% (active) | -67.9% (active)
27 | Cc1ccc2nc(COc3ccc(C(=O)NNC(=S)NCCc4ccccc4)cc3)[nH]c2c1 | 100% | 112% | 120% | -16.6% (active) | 24% | 81.4% | 89% | 49.9% | 79.9% | 92.9%
